Experimental data as given in article PMC7862700, “An all-to-all approach to the identification of sequence-specific readers for epigenetic DNA modifications on cytosine”.

Assays:
Assay in all cases: DAPPL (digital affinity profiling via proximity ligation, sequencing); 10 mM Tris-HCl pH 7.5, 50 mM NaCl, 1 mM DTT, 4% glycerol, room temperature, 30 min; GST-TFs on glutathione beads, 16-mer random dsDNA library, 0.1% formaldehyde crosslink after washing; high values mean tight binding
Conditions in all cases: protein: recombinant; tags: N-terminal GST; dsDNA, one strand shown
FEV = biological target: T1, FEV (Homo sapiens, UniProt Q99581 1-238)
T1 sequence: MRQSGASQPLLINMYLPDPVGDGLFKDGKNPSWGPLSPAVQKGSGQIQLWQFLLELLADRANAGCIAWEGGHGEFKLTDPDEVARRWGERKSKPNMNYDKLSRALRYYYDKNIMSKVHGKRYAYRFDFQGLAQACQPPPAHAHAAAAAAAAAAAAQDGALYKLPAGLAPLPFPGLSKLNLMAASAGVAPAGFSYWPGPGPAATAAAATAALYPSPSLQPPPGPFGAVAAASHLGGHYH
Summary of the method: (§1)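 The binding signal reported is, for every hexamer, its read frequency for a factor over its read frequency for the tag-only sample. Reads came from pools of yeast-expressed, GST-fused human transcription factors on glutathione beads, barcoded with DNA and mixed with that sample, which were incubated with 200 nmole of a random double-stranded 16-mer DNA library in Tris/NaCl/DTT/glycerol buffer at room temperature for 30 min. After washing, the pools were crosslinked with 0.1% formaldehyde, proximity-ligated with BsaI/T4 ligase for 1 h at 37 °C, PCR-amplified and sequenced on an Illumina NextSeq500.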

ETV5 = ETV5 (Homo sapiens, UniProt P41161 1-510)
Sequence of ETV5 (P41161 whole entry): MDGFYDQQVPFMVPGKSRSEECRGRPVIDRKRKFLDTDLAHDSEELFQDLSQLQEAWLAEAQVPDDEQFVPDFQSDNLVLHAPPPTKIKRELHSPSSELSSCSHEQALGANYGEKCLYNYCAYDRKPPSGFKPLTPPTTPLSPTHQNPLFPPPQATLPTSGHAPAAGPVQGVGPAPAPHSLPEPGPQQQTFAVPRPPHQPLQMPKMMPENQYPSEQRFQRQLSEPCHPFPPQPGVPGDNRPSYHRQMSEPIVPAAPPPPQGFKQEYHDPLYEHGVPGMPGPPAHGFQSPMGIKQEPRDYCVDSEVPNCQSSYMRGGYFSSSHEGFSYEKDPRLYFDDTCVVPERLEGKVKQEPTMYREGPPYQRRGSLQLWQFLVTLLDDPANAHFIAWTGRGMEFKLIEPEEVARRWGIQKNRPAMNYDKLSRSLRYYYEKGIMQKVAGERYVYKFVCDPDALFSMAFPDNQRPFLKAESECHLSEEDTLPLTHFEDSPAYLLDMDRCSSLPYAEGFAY
Summary of the method: as §1

SPIC = biological target: T2, SPIC (Homo sapiens, UniProt Q8N5J4 1-248)
T2 sequence: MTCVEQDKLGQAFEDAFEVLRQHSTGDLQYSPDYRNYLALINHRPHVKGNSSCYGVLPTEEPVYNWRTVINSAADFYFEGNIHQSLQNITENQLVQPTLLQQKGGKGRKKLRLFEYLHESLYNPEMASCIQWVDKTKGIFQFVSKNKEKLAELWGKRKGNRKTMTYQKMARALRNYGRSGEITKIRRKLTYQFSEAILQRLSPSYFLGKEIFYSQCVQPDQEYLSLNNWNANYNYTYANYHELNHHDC
Summary of the method: as §1

ELF4 = ELF4 (Homo sapiens, UniProt Q99607 1-663)
Sequence of ELF4 (Q99607 whole entry): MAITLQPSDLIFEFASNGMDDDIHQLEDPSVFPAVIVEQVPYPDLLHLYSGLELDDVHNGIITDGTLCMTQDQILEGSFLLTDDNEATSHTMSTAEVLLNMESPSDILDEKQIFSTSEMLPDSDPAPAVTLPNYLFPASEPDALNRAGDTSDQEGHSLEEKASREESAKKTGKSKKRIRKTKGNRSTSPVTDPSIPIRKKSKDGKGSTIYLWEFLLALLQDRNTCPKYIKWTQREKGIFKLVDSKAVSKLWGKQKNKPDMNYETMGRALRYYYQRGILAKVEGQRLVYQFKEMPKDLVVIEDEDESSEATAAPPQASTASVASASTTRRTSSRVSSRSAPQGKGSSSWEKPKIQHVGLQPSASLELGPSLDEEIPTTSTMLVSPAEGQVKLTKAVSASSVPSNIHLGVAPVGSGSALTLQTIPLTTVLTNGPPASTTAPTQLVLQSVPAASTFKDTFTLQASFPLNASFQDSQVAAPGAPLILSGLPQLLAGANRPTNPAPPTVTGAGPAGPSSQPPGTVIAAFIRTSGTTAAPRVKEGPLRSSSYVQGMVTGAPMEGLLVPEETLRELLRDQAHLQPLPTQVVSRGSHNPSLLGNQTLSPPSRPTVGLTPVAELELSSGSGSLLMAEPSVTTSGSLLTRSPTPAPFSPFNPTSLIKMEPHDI
Summary of the method: as §1

ELK4 = biological target: T3, ELK4 (Homo sapiens, UniProt P28324-2 1-405)
T3 sequence: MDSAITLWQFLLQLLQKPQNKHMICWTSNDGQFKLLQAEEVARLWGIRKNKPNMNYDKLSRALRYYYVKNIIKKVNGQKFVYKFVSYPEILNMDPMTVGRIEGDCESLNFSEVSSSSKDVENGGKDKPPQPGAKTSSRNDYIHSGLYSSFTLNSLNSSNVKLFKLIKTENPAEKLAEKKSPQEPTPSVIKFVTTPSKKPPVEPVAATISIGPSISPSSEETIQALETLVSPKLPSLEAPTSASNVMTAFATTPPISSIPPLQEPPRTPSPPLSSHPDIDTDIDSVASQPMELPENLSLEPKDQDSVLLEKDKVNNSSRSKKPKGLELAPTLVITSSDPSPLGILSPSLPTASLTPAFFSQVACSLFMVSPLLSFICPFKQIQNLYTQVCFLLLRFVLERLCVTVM
Summary of the method: as §1

ETV2 = biological target: T4, ETV2 (Homo sapiens, UniProt O00321 1-342)
T4 sequence: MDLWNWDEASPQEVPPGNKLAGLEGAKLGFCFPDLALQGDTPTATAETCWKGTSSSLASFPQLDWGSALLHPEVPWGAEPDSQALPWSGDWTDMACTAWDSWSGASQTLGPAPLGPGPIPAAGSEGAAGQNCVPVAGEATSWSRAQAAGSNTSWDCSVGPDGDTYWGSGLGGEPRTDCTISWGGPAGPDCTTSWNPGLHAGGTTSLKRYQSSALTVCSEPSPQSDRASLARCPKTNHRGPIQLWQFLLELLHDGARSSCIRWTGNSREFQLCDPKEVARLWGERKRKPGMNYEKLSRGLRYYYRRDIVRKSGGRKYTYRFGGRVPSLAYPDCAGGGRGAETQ
Summary of the method: as §1

ELF3 = biological target: T5, ELF3 (Homo sapiens, UniProt P78545 1-371)
T5 sequence: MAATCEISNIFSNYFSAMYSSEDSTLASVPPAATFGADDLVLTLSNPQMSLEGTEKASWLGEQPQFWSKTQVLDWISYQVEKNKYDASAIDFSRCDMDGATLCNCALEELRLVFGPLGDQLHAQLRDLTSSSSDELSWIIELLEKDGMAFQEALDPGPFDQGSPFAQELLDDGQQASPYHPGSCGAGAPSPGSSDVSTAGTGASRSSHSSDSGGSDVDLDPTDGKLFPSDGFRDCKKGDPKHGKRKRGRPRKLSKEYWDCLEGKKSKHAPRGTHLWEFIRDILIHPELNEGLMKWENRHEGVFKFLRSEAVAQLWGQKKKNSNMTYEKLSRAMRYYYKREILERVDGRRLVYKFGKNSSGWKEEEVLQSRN
Summary of the method: as §1

ETV1 = ETV1 (Homo sapiens, UniProt P50549 1-477)
Sequence of ETV1 (P50549 whole entry): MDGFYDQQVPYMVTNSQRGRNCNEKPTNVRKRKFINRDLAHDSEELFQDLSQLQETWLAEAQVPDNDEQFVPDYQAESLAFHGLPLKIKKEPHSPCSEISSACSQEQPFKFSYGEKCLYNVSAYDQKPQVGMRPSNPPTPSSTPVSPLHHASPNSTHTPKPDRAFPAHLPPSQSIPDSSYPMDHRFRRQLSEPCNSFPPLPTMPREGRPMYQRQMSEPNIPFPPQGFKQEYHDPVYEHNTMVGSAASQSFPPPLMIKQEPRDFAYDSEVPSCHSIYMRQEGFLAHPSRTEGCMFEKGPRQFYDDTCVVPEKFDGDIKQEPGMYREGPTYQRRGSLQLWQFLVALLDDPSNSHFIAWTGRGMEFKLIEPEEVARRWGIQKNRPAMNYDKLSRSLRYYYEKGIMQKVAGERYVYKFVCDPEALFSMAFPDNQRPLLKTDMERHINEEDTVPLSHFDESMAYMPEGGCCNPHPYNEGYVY
Summary of the method: as §1

ERF = biological target: T6, ERF (Homo sapiens, UniProt P50548 1-548)
T6 sequence: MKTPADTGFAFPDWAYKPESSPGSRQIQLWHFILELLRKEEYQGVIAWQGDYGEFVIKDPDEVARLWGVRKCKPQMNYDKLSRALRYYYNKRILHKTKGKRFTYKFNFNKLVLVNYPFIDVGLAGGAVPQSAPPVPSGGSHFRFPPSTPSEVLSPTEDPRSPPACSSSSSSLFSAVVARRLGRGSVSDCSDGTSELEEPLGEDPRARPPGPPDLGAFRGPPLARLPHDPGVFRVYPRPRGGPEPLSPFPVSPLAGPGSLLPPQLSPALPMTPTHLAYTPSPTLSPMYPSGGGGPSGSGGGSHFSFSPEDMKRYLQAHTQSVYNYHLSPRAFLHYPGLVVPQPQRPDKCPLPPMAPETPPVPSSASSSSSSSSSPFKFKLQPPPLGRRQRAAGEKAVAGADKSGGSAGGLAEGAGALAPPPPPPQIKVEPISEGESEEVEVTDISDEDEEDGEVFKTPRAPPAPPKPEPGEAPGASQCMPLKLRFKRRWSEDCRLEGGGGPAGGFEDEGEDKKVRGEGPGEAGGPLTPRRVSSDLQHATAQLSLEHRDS
Summary of the method: as §1

ETV3L = biological target: T7, ETV3L (Homo sapiens, UniProt Q6ZN32 1-361)
T7 sequence: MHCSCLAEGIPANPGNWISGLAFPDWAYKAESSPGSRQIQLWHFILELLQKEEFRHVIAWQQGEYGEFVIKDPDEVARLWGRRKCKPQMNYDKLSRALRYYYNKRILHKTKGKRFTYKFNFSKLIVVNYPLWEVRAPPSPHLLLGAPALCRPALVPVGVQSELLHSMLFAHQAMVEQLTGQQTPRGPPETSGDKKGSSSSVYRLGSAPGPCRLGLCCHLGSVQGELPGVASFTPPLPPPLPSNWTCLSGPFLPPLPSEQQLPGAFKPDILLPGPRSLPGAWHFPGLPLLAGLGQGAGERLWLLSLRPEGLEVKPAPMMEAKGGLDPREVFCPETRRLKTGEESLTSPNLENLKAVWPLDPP
Summary of the method: as §1

ETS2 = biological target: T8, ETS2 (Homo sapiens, UniProt P15036 1-469)
T8 sequence: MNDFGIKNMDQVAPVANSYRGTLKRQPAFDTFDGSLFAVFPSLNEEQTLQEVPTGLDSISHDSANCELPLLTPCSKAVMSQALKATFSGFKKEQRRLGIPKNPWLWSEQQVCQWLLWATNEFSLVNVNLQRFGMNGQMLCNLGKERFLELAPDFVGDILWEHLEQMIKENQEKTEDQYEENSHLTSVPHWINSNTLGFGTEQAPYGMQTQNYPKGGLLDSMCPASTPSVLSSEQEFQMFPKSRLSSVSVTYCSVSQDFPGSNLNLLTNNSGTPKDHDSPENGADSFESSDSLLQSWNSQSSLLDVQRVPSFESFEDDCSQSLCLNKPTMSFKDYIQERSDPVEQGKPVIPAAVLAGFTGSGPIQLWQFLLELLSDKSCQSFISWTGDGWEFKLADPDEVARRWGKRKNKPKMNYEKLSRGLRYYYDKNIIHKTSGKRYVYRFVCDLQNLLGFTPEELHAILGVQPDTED
Summary of the method: as §1

SPDEF = biological target: T9, SPDEF (Homo sapiens, UniProt O95238 1-335)
T9 sequence: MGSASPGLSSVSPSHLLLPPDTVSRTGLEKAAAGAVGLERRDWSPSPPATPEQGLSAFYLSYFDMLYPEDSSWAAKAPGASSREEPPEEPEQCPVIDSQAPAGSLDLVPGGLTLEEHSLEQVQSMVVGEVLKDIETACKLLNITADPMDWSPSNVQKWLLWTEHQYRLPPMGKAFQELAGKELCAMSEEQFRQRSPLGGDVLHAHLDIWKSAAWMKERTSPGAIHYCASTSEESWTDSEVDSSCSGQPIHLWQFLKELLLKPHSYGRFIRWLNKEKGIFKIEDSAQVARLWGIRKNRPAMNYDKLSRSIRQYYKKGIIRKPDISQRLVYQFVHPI
Summary of the method: as §1

ETV7 = biological target: T10, ETV7 (Homo sapiens, UniProt Q9Y603 1-341)
T10 sequence: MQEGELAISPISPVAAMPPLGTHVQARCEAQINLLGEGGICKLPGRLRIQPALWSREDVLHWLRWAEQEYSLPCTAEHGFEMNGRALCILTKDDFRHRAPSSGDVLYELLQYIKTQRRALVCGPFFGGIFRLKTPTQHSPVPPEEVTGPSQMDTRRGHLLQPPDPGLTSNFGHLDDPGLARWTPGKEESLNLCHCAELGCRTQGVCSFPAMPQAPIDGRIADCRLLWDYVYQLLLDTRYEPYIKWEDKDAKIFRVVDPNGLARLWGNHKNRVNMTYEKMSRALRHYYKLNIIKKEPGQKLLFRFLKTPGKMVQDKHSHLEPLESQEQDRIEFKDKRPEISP
Summary of the method: as §1

ELF5 = biological target: T11, ELF5 (Homo sapiens, UniProt Q9UKW6-2 1-255)
T11 sequence: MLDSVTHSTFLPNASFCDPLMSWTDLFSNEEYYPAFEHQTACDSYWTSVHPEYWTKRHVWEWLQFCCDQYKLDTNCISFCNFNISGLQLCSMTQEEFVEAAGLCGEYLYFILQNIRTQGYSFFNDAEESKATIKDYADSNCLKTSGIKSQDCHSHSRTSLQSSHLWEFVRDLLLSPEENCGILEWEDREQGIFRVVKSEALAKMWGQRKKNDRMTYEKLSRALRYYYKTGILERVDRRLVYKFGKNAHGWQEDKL
Summary of the method: as §1

ETV3 = biological target: T12, ETV3 (Homo sapiens, UniProt P41162-2 1-143)
T12 sequence: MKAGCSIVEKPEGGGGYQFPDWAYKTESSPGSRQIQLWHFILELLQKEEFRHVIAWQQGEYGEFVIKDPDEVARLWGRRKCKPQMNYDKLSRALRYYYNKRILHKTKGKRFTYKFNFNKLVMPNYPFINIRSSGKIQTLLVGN
Summary of the method: as §1

ETV6 = ETV6 (Homo sapiens, UniProt P41212 1-452)
Sequence of ETV6 (P41212 whole entry): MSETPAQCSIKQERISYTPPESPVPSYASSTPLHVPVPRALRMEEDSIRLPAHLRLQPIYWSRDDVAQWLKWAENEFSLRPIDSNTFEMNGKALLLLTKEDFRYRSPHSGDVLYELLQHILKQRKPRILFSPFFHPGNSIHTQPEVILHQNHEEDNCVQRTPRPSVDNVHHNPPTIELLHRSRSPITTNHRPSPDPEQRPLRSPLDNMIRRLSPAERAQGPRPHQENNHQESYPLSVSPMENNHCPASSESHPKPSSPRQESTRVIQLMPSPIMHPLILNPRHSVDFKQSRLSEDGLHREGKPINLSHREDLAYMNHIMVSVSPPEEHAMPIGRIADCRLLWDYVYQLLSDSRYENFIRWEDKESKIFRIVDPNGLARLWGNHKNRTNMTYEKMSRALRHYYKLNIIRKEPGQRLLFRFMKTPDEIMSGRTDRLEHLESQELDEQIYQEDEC
Summary of the method: as §1

Row | Sequence | binding signal (FEV) | binding signal (ETV5) | binding signal (SPIC) | binding signal (ELF4) | binding signal (ELK4) | binding signal (ETV2) | binding signal (ELF3) | binding signal (ETV1) | binding signal (ERF) | binding signal (ETV3L) | binding signal (ETS2) | binding signal (SPDEF) | binding signal (ETV7) | binding signal (ELF5) | binding signal (ETV3) | binding signal (ETV6)
1 | GGACAT | 1.56 fold enrichment (6-mer frequency, TF over GST control) | 1.18 fold enrichment (6-mer frequency, TF over GST control) | 1.28 fold enrichment (6-mer frequency, TF over GST control) | 1.11 fold enrichment (6-mer frequency, TF over GST control) | 1.07 fold enrichment (6-mer frequency, TF over GST control) | 1.16 fold enrichment (6-mer frequency, TF over GST control) | 1.24 fold enrichment (6-mer frequency, TF over GST control) | 1.23 fold enrichment (6-mer frequency, TF over GST control) | 1.12 fold enrichment (6-mer frequency, TF over GST control) | 1.13 fold enrichment (6-mer frequency, TF over GST control) | 1.18 fold enrichment (6-mer frequency, TF over GST control) | 1.43 fold enrichment (6-mer frequency, TF over GST control) | 1.23 fold enrichment (6-mer frequency, TF over GST control) | 1.24 fold enrichment (6-mer frequency, TF over GST control) | 1.23 fold enrichment (6-mer frequency, TF over GST control) | 1.18 fold enrichment (6-mer frequency, TF over GST control)
2 | GTCCAT | 1.03 fold enrichment (6-mer frequency, TF over GST control) | 1.17 fold enrichment (6-mer frequency, TF over GST control) | 1.17 fold enrichment (6-mer frequency, TF over GST control) | 1.1 fold enrichment (6-mer frequency, TF over GST control) | 1.18 fold enrichment (6-mer frequency, TF over GST control) | 1.04 fold enrichment (6-mer frequency, TF over GST control) | 1.11 fold enrichment (6-mer frequency, TF over GST control) | 1.18 fold enrichment (6-mer frequency, TF over GST control) | 1.08 fold enrichment (6-mer frequency, TF over GST control) | 1.24 fold enrichment (6-mer frequency, TF over GST control) | 1.04 fold enrichment (6-mer frequency, TF over GST control) | 1.02 fold enrichment (6-mer frequency, TF over GST control) | 1.14 fold enrichment (6-mer frequency, TF over GST control) | 1.07 fold enrichment (6-mer frequency, TF over GST control) | 1.11 fold enrichment (6-mer frequency, TF over GST control) | 1.07 fold enrichment (6-mer frequency, TF over GST control)
3 | CACACT | 1.21 fold enrichment (6-mer frequency, TF over GST control) | 1.23 fold enrichment (6-mer frequency, TF over GST control) | 1.13 fold enrichment (6-mer frequency, TF over GST control) | 1.23 fold enrichment (6-mer frequency, TF over GST control) | 1.13 fold enrichment (6-mer frequency, TF over GST control) | 1.14 fold enrichment (6-mer frequency, TF over GST control) | 1.21 fold enrichment (6-mer frequency, TF over GST control) | 1.14 fold enrichment (6-mer frequency, TF over GST control) | 1.22 fold enrichment (6-mer frequency, TF over GST control) | 1.12 fold enrichment (6-mer frequency, TF over GST control) | 1.14 fold enrichment (6-mer frequency, TF over GST control) | 1.13 fold enrichment (6-mer frequency, TF over GST control) | 1.14 fold enrichment (6-mer frequency, TF over GST control) | 1.18 fold enrichment (6-mer frequency, TF over GST control) | 1.18 fold enrichment (6-mer frequency, TF over GST control) | 1.15 fold enrichment (6-mer frequency, TF over GST control)
